Shown are actives, neighbours in structure and some others; about 3% of the full set was active somewhere.
LDHA inh = blocks human lactate dehydrogenase A; purified LDHA, NADH/diaphorase-resazurin fluorescence; stronger effect = lower value; activity change, % (values are at about 110 or 230 µM); actives 0.15% (n = 480,000); in the data active means activity change below about -30%; inconclusive means mostly about -25% to -30%
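LDH5 2 nM; NADH 0.06 mM, pyruvate 0.2 mM; 200 mM Tris pH 7.4, EDTA, Tween-20; 5 min RT. Detection: diaphorase 0.133 mg/mL + resazurin 37 µM, fluorescence ex540/em590 at 0 and 20 min; normalized to enzyme-free and DMSO wells.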
ClpP mod = qHTS Assay for Activators of ClpP; Potency, µM (series often up to 57.5 µM); actives 1.9% (n = 340,000); purified B. subtilis ClpP, FRET peptide cleavage, 20 min; active means well fitted falling curve with a large enough effect; inconclusive means small, poorly fitted or top-dose-only effect; inactive means no such curve, though single readings can be large or run the other way; further: the source files actives as falling curves though it sought activators and does not explain the sign; nearly all actives have a fitted effect of over 65% in size
Target sequence (P80244 whole entry, looked up): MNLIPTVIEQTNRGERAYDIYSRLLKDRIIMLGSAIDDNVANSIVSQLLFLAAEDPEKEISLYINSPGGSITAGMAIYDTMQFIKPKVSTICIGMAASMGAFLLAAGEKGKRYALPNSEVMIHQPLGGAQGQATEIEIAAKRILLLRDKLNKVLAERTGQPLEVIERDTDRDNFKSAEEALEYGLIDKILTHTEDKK
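FRET quenching reversal measured ClpP activation: 10 microg/mL B. subtilis ClpP at pH 8 with the FRET-FV decapeptide, read at 430 nm after 320 nm excitation. The 20-min minus 0-min signal was scaled between DMSO/no-enzyme wells and ADEP (5.8 microM final).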
KCNH2 WT inh = inhibitors of human wildtype KCNH2 potassium channel. Q12809. U2OS, BacMam KCNH2, thallium flux FluxOr; stronger effect = lower value. activity change, % at 1.84 µM. actives 0.37% (n = 340,000). AID 720551;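 active means maximum activity change below -70%; inconclusive means maximum activity change between -70% and -50%; inactive means maximum activity change above -50%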
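U2OS cells transduced with wild-type KCNH2 virus are loaded with FluxOr dye for 45 min, and thallium flux is measured in kinetic reads before and after stimulation buffer. Rate constants are normalized to DMSO controls.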
KCNH2 3.1 inh = blocks the human KCNH2 3.1 channel isoform; U2OS KCNH2 3.1, thallium flux FluxOr; stronger effect = lower value; activity change, % (tested at about 1.8 µM); actives 0.95% (n = 340,000); AID 720553;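 active means maximum activity change below -70%; inconclusive means maximum activity change from -70% to -50%; inactive means maximum activity change above -50%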;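 further: thallium influx rate constant from kinetic fluorescence after stimulation buffer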
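Channel expression came from 3.1 mutant virus (1.77 x 10^8 /mL) applied to suspended U2OS cells for 4 h. Flux was tracked with FluxOr dye plus Red40 quencher, and kinetic rate constants normalized to controls.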
12-LOX inh = ALOX12 (human) lipoxygenase inhibition | actives 1.1% (n = 580,000) | purified 12hLO, xylenol orange hydroperoxide absorbance | Potency, µM (titrated, usually from 108 µM), actives largely listed as inhibitors | AID 1671190 | P18054; active means well fitted inhibition curve with a large enough effect; inconclusive means small, poorly fitted or top-dose-only effect, or another doubt; inactive means no such curve, though single readings can be large or run the other way
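Purified human 12hLO at 150 nM in 25 mM Hepes, 0.01% Triton X-100, pH 7.0, preincubated 15 min at room temperature with compound. Reaction started with 40 uM arachidonic acid, 30 min at room temperature. Hydroperoxide measured by Fe-xylenol orange, 573/405 nm absorbance ratio.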
BCR signal inh = chronic active BCR signaling inhibition; ABC-DLBCL IkBa-CBG/CBR reporter, luminescence ratio, 4 h; Potency, µM (doses to about 46.1 µM), usual class: inhibitors; actives 0.05% (n = 340,000); active means well fitted inhibition curve with a large enough effect in the signal ratio, with a control signal flat, not every such curve was filed as active; inconclusive means small, poorly fitted or top-dose-only effect, or effect the other way, or a change in a side signal; the % refers to the signal ratio
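Doxycycline induced both beetle luciferases in TMD8 lymphoma cells; IKK-driven degradation limits the IkappaBalpha-fused green signal, while red luminescence normalises for cell number and nonspecific effects. Compounds tested up to 46 uM, 4 hrs.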
A number is an active result; i = inactive; ? = inconclusive; nt = no result given; ! = not confirmed by another sample; [ ] = dose if it differs, or a comment.

SMILES	LDHA inh	ClpP mod	KCNH2 WT inh	KCNH2 3.1 inh	12-LOX inh	BCR signal inh
CC(C)=CCCC(C)CC=O (stereo not drawn)	nt	nt	nt	nt	i	nt
COc1cc(C(=O)N(C)CC2CCN(CCc3cccc(C(F)(F)F)c3)CC2)ccc1C	i	nt	i	-72	i	i
NC(=O)c1ccsc1NC(=O)CSc1ccccc1F	i	i	i	i	i	?
CCCC(C(=O)NCCc1ccccn1)c1ccccc1 (stereo not drawn)	i	nt	nt	nt	i	nt
O=C(O)c1ccc(/C=C/C(=O)c2ccccc2Cl)cc1	i	nt	nt	nt	?	nt
COc1ncccc1CNC(=O)Nc1nnc(C2CC2)s1	i	nt	nt	nt	i	nt
Cc1ccc(CCNC(=O)c2ccc3c(c2)c(C)c(C)n3Cc2ccccc2)cc1	i	22µM	nt	nt	i	nt
CCOc1ccc(CCNC(=O)Cn2c(-c3cccs3)cc3cc(F)ccc32)cc1OCC	i	i	nt	nt	i	nt
Cc1ccc(S(=O)(=O)N2CCN(c3nc(C)c4c(c3C#N)CC(C)(C)OC4)CC2)cc1	i	28µM	i	i	i	i
C/C(=N\NC(=S)NC1CCCCC1)c1ccccc1	i	i	i	i	25µM	i
Cc1cc(=O)oc2cc(OCC(O)CN3CCN(c4ccccc4)CC3)ccc12 (stereo not drawn)	i	32µM	i	i	i	i
O=C(CCN1CCN(CCO)CC1)Nc1ccc(C2CCCC2)cc1	i	i	i	i	44.7µM	i
COC(=O)[C@@H]1Cc2ncn(C)c2CN1S(=O)(=O)c1ccc(F)cc1	nt	nt	nt	nt	56µM	nt
Cc1ccc(-c2nn3c(C)nnc3s2)cc1NC(=O)C(C)C	i	i	i	i	i	i
Fc1ccc(/C=C2\CCCC3=C2N=C2SC=C(c4ccccc4)N2C3c2ccc(F)cc2)cc1 (stereo not drawn)	i	nt	nt	nt	22.4µM	nt
COc1ccc(NC(=O)C(=O)NCCN2CCN(C(=O)c3ccc(C(C)(C)C)cc3)CC2)cc1	i	i	i	i	i	i
CCOC(=O)N1CCN(CC(=O)Nc2ccc(Oc3ccccc3)cc2)CC1	i	28.2µM	i	i	i	?
Cc1cccc(OCCCCn2c(C3CC(=O)N(c4ccccc4Cl)C3)nc3ccccc32)c1 (stereo not drawn)	i	i	nt	nt	i	nt
CCc1ccc(CNC(=O)c2ccc3c(c2)c(C)c(C)n3Cc2ccccc2)cc1	i	25µM	nt	nt	i	nt
Cc1ccc(S(=O)C(c2ccccc2)c2ccccc2)cc1 (stereo not drawn)	i	i	i	i	22µM	nt
O=C1N(CCCCOc2ccccc2)c2ccccc2NC12CCNCC2	nt	nt	nt	nt	i	nt
CCN1CCN(c2ccc3cc(S(=O)(=O)N4CCOCC4)ccc3n2)CC1	i	nt	nt	nt	1.78µM	nt
COc1ccccc1-n1cnc2cc(C(=O)NC3CCCC3)ccc21	i	i	i	-90.6	i	?
Cn1cccc1C(=O)NCCc1ccc(Cl)cc1	i	i	i	i	i	?
Cn1c(CSCc2ccc(Cl)cc2Cl)n[nH]c1=S	i	i	i	i	?	i
SMILES	LDHA inh	ClpP mod	KCNH2 WT inh	KCNH2 3.1 inh	12-LOX inh	BCR signal inh
O=C(Nc1ccc(-c2nc3ccccc3s2)cc1)C1CCN(C(=O)c2cccs2)CC1	i	nt	nt	nt	i	nt
Cc1ccccc1Cn1c2ccccc2c2cnn(CC(=O)NCc3cccc(Cl)c3)c(=O)c21	i	22µM	nt	nt	i	nt
CN(CC(=O)Nc1ccccc1Cl)Cc1ncc(-c2ccc(F)cc2)o1	i	nt	nt	nt	i	nt
CC(C)(C)n1cnc2cc(NCc3ccc(Br)cc3)ccc21	i	nt	i	-96	i	i
c1ncc(CN2CC(Oc3ccc4c(c3)OCO4)C2)s1	nt	nt	nt	nt	i[12.5 µM]	nt
Cc1ccc(NC(=O)CCC2CCCCC2)c(NC(=O)c2ccco2)c1	i	nt	nt	nt	3.5µM	nt
Cc1ccc(NC(=O)Cc2nc(-c3cc(C)n(-c4cc(C)on4)c3C)cs2)c(C)c1	i	nt	nt	nt	i	nt
O=C(NN1C(=O)/C(=C/C=C/c2ccco2)SC1=S)c1ccncc1	i	nt	i	i	50µM	i
CC1=Nc2ccc(C)c3nc(C)cc(c23)N1c1ccc(C)cc1	i	i	i	i	?	nt
Cc1ccc2c(CN(Cc3ccco3)Cc3ccco3)cc(=O)oc2c1C	i	nt	nt	nt	i	nt
COc1ccc(CNc2ncc(-c3ccccc3)n2C)c(OC)c1OC	i	i	i	i	2µM	i
Cc1ccccc1C(=O)N1CCC(C(=O)Nc2ccc(S(=O)(=O)N3CCCCC3)cc2)CC1	i	i	i	nt	45µM	?
O=C(O)c1ccc(N2C(=O)c3[nH]nc(-c4ccccc4)c3C2c2ccccc2)cc1 (stereo not drawn)	i	i	i	i	i	?
O=c1cc(CO)oc(CN2CCCC2)c1O	i	i	i	i	i	i
COc1cccc(C2CCCN2Cc2cc(=O)oc3c(C)c(O)ccc23)c1 (stereo not drawn)	i	nt	nt	nt	?	nt
NC(=O)c1ccccc1N=Cc1ccccc1O	i	nt	nt	nt	i	nt
Cc1ccc(NC(=O)CN(C)S(=O)(=O)c2ccc3c(c2)n(C)c(=O)c(=O)n3C)c(C)c1	i	32µM!	i	i	i	i
O=c1cc(-c2c(O)c3ccccc3n(Cc3ccccc3)c2=O)[nH][nH]1	i	nt	nt	i	25µM	?
Cc1ccc(C(=O)/C=C/c2ccc(-c3cc(Cl)ccc3Cl)o2)cc1	i	nt	nt	nt	5µM	nt
Cc1ccc(CNC(=O)Nc2ccc(N3CCOCC3)nc2)s1	i	nt	nt	nt	i	nt
Cc1ccc(NC(=O)Cc2nc(-c3ccccc3)oc2C)nc1	i	nt	nt	nt	?	nt
COC1=C(OC)C(=O)C(Sc2ccc3ccccc3c2)=CC1=O	i	i	i	i	2µM	nt
O=C1CN(C(=O)CCn2c(-c3ccccc3)cc3ccccc32)CCN1	i	nt	nt	nt	i	nt
CCOC(=O)c1[nH]c2ccc(C)cc2c1N	i	25µM	i	i	i	?
N#CCSc1ccccc1C(=O)Nc1ccc2c(c1)OCCO2	i	nt	nt	nt	?	nt
O=C(C[n+]1ccc(-c2nnc3n2CCC3)cc1)c1ccc(Cl)c(Cl)c1	i	28µM	i	i	i	i
O=C(CSCc1ccccc1)NCCc1ccc(F)cc1	i	nt	i	-100	i	i
Cc1ccccc1-c1nc2ccccc2c(=O)n1/N=C/c1ccccc1[N+](=O)[O-]	i	i	i	i	32µM	?
O=C(Nc1oc2ccccc2c(=O)c1-c1ccc2c(c1)OCO2)c1ccccc1	-36	nt	nt	nt	i	nt

Source: PubChem (National Center for Advancing Translational Sciences (NCATS))
